According to PubChem BioAssay (EPA / NIEHS):
Activity calls are given as the source filed them. Rule for the calls: active = hit-call score of the fitted dose curve at least 0.9, where 1 is the maximum; inactive = score below 0.9.

Test system: not listed separately
Experiment: ATG_NFI_CIS: Attagene CIS-FACTORIAL HepG2 Assay for human Nuclear Factor I (NFI) (AID 2282989)
Details: HepG2 cis-regulatory reporter, NFI response element transcription; actives raise or lower the signal
Summary of the method: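 Multiplexed cis-reporter system in human HepG2 cells reports native TF activity as reporter mRNA induction 24 h post-dose. Fragments labelled with 6-FAM, HpaI-digested and resolved by capillary electrophoresis; activity fitted both directions versus DMSO.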

Structure (SMILES) | outcome | AC50
C=COCCOCCOCCOC=C | inactive | –
CC(O)C(C)O (stereo unspecified) | inactive | –
Nc1cc(Cl)c(O)c(Cl)c1 | inactive | –
CN(C)CCOCCN(C)C | inactive | –
O=C(O)Cc1cccc2ccccc12 | inactive | –
CNCCCC12CCC(c3ccccc31)c1ccccc12 | – | 11.1 µM (active)
CCCc1ccccc1O | inactive | –
C=C[C@@H](C)CCC=C(C)C | inactive | –
O=S(=O)(O)c1ccc(O)c2ncccc12 | inactive | –
CCC(C(=O)NC(N)=O)c1ccccc1 (stereo unspecified) | inactive | –
c1cc(C(c2ccc(OCC3CO3)cc2)c2ccc(OCC3CO3)cc2)ccc1OCC1CO1 (stereo unspecified) | – | 10.1 µM (active)
CCCCCC=CCC(=O)OC | inactive | –
CCC(C)CCCC(C)(C)O (stereo unspecified) | inactive | –
COCCCOc1ccnc(CS(=O)c2nc3ccccc3[nH]2)c1C (stereo unspecified) | inactive | –
CC(C)(C#N)c1cc(Cn2cncn2)cc(C(C)(C)C#N)c1 | inactive | –
C=C(C)C(=O)Nc1ccc(Cl)c(Cl)c1 | inactive | –
C=CC(=O)NCOCC(C)C | inactive | –
CCCCCCCCCCCCN(CCCCCCCCCCCC)CCCCCCCCCCCC | inactive | –
CC1CCC2CC1C2(C)C (stereo unspecified) | inactive | –

Structure (SMILES) | outcome | AC50
c1ccc2[nH]ccc2c1 | inactive | –
O=c1[nH]nnc2ccccc12 | inactive | –
Clc1ccc(Cl)c(Cl)c1Cl | inactive | –
CCCCCCCCCCCCCOS(=O)(=O)O | inactive | –
O=C(O)CCCCCCCC(=O)O | inactive | –
CCN(CC)CCOC(=O)c1ccc(N)cc1 | inactive | –
O=C1O[C@@H]2[C@@H](O)[C@H](O)O[C@@H]2[C@H]1O | inactive | –
CC(CN1c2ccccc2Sc2ccccc21)N(C)C (stereo unspecified) | inactive | –
C/C=C(\C)C(=O)OCc1ccccc1 | inactive | –
CCC(O)CO (stereo unspecified) | inactive | –
CCN(CC)c1ccc(C(=C2C=CC(=[N+](CC)CC)C=C2)c2ccc(S(=O)(=O)O)cc2S(=O)(=O)[O-])cc1 | inactive | –
COCCOCCOCCOCCOCCO | inactive | –
CCc1ccc(C=O)cc1 | inactive | –
O=C(Oc1ccccc1)c1ccc(O)cc1 | inactive | –
Cc1cccc(C)c1C | inactive | –
CCCCc1ccc(N)cc1 | inactive | –
NC(N)=NC(=O)c1nc(Cl)c(N)nc1N | inactive | –
CCCC(C)C=O (stereo unspecified) | inactive | –
O=C(O)CCCCC1CCSS1 (stereo unspecified) | inactive | –

Target: Myc proto-oncogene protein (Homo sapiens) (UniProt P01106)
Experiment: ATG_Myc_CIS: Attagene CIS-FACTORIAL HepG2 Assay for human Myelocytomatosis (Myc) Proto-Oncogene Transcription Factor (AID 2282990)
Details: HepG2, Attagene cis-reporter transcription factor activity; actives raise or lower the signal
Summary of the method: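 HepG2 cells transiently transfected with multiple cis-promoter-driven reporter transcription units, so endogenous TF activity is read. After 24 h compound exposure, reporter mRNA was quantified by RT-PCR, 6-FAM labelling, HpaI digestion and capillary electrophoresis; bidirectional fit versus DMSO.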

Myc proto-oncogene protein (Homo sapiens), sequence (P01106 whole entry, looked up): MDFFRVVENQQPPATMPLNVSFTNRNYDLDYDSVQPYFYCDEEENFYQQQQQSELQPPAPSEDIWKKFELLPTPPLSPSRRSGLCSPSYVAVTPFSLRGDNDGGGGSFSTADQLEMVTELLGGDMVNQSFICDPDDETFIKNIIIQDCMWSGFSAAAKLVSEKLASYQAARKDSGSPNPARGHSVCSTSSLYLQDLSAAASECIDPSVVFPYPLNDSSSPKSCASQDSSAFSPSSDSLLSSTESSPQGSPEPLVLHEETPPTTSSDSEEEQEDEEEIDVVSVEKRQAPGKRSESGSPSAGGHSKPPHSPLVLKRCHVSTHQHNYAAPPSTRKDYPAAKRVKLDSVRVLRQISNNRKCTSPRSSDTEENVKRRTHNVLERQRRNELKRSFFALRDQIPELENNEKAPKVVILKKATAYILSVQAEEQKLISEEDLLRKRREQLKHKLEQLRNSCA

Structure (SMILES) | outcome | AC50
C=COCCOCCOCCOC=C | inactive | –
CC(O)C(C)O (stereo unspecified) | inactive | –
Nc1cc(Cl)c(O)c(Cl)c1 | – | 100 µM (active)
CN(C)CCOCCN(C)C | inactive | –
O=C(O)Cc1cccc2ccccc12 | inactive | –
CNCCCC12CCC(c3ccccc31)c1ccccc12 | inactive | –
CCCc1ccccc1O | inactive | –
C=C[C@@H](C)CCC=C(C)C | inactive | –
O=S(=O)(O)c1ccc(O)c2ncccc12 | inactive | –
CCC(C(=O)NC(N)=O)c1ccccc1 (stereo unspecified) | inactive | –
c1cc(C(c2ccc(OCC3CO3)cc2)c2ccc(OCC3CO3)cc2)ccc1OCC1CO1 (stereo unspecified) | inactive | –
CCCCCC=CCC(=O)OC | inactive | –
CCC(C)CCCC(C)(C)O (stereo unspecified) | inactive | –
COCCCOc1ccnc(CS(=O)c2nc3ccccc3[nH]2)c1C (stereo unspecified) | inactive | –
CC(C)(C#N)c1cc(Cn2cncn2)cc(C(C)(C)C#N)c1 | inactive | –
C=C(C)C(=O)Nc1ccc(Cl)c(Cl)c1 | inactive | –
C=CC(=O)NCOCC(C)C | inactive | –
CCCCCCCCCCCCN(CCCCCCCCCCCC)CCCCCCCCCCCC | inactive | –
CC1CCC2CC1C2(C)C (stereo unspecified) | inactive | –

Structure (SMILES) | outcome | AC50
c1ccc2[nH]ccc2c1 | inactive | –
O=c1[nH]nnc2ccccc12 | inactive | –
Clc1ccc(Cl)c(Cl)c1Cl | inactive | –
CCCCCCCCCCCCCOS(=O)(=O)O | inactive | –
O=C(O)CCCCCCCC(=O)O | inactive | –
CCN(CC)CCOC(=O)c1ccc(N)cc1 | inactive | –
O=C1O[C@@H]2[C@@H](O)[C@H](O)O[C@@H]2[C@H]1O | inactive | –
CC(CN1c2ccccc2Sc2ccccc21)N(C)C (stereo unspecified) | inactive | –
C/C=C(\C)C(=O)OCc1ccccc1 | inactive | –
CCC(O)CO (stereo unspecified) | inactive | –
CCN(CC)c1ccc(C(=C2C=CC(=[N+](CC)CC)C=C2)c2ccc(S(=O)(=O)O)cc2S(=O)(=O)[O-])cc1 | inactive | –
COCCOCCOCCOCCOCCO | inactive | –
CCc1ccc(C=O)cc1 | inactive | –
O=C(Oc1ccccc1)c1ccc(O)cc1 | inactive | –
Cc1cccc(C)c1C | inactive | –
CCCCc1ccc(N)cc1 | inactive | –
NC(N)=NC(=O)c1nc(Cl)c(N)nc1N | inactive | –
CCCC(C)C=O (stereo unspecified) | inactive | –
O=C(O)CCCCC1CCSS1 (stereo unspecified) | inactive | –
